# Rows were chosen to be rich in hits. Some 8.1% of all compounds tested hit in one or more screens of this group.
# NOMO-1 viab – STK33 inhibitor candidate reducing NOMO-1 cell viability; NOMO-1 AML viability, CellTiter-Glo luminescence, 72 h; inhibition, % (concentration not given with the values); hit rate 7.5% among 37,000; in the data active = inhibition above about 80%; inconclusive = no clear call, values can overlap the other calls
# MITF inh – blocks MITF activity. TRPM1 promoter luciferase, luminescence, 24 h. inhibition, % (no concentration beside the values). hit rate 0.28% among 37,000. AID 2240; in the data active = inhibition above about 85%; inconclusive = no clear call, values can overlap the other calls; inactive = below about 68%;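 note: human melanocyte line stably carrying TRPM1 promoter luciferase reporter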
# Hedgehog inh – Sonic Hedgehog pathway inhibition. Shh-LIGHT2 Gli-luciferase reporter, 30 h. inhibition, % (concentration not given with the values). hit rate 2.1% among 22,000;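 active = mean inhibition across valid replicates above about 65%, limit read from the data; inconclusive = mean under the limit, yet half or more replicates past it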;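 note: pathway switched on by Shh-conditioned medium diluted 1 in 25 in low serum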
# * marks the source's active call; other numbers are inactive results; ? = inconclusive; . = no result given; ! = not confirmed by another sample.
SMILES,NOMO-1 viab,MITF inh,Hedgehog inh
CC(O)CNCCNc1ccc([N+](=O)[O-])c2cccnc12 (stereo not given),13,31,.
CC(C)OC(=O)Nc1cccc(Cl)c1,-1,-49,-28
N#CC(C#N)=NNc1ccc(OC(F)(F)F)cc1,141*,67,82*
OC(Cc1ccncc1)C(Cl)(Cl)Cl (stereo not given),-5,-6,2
COc1cccc(CNCCc2c[nH]c3ccccc23)c1O,16,-6,.
c1ccc(CCCN2CCN(CCOC(c3ccccc3)c3ccccc3)CC2)cc1,104*,21,86*
CCc1nc2ccccc2c(=O)n1-c1ccc(OC)cc1,6,3,-3
C=C1C(=O)O[C@@H]2[C@H]3C(=C)[C@@H](O)C[C@H]3C(=C)C[C@@H](O)[C@@H]12,113*,-3,-10
O=C1NC(=O)C(CCc2ccncc2)(CCc2ccncc2)C(=O)N1c1ccccc1F,-7,4,.
CNC(C)[C@H](O)c1ccccc1 (stereo not given in full),2,-5,-25
CO[C@H]1C[C@H](OC2CCC3(C)C4CCC5(C)C(C6=CC(=O)OC6)CC(OC(C)=O)C5(O)C4CC[C@H]3C2)O[C@@H](C)[C@@H]1O (stereo not given in full),109*,10,-3
Fc1ccc(C(OCCN2CCN(C/C=C/c3ccccc3)CC2)c2ccc(F)cc2)cc1,120*,100*,84*
C[C@H]1O[C@@H](O[C@H]2[C@@H](O)C[C@H](O[C@H]3[C@@H](O)C[C@H](O[C@H]4CC[C@@]5(C)[C@H](CC[C@@H]6[C@@H]5CC[C@]5(C)[C@@H](C7=CC(=O)OC7)CC[C@]65O)C4)O[C@@H]3C)O[C@@H]2C)C[C@H](O)[C@@H]1O,124*,48,3
COC(=O)CC1=C(C(=O)OC)C2(C(=O)Nc3ccccc32)C(C(=O)OC)=C(N)O1 (stereo not given),16,9,-4
CC(C)N1C(=O)c2ccccc2NS1(=O)=O,3,-17,-44
FC(F)(F)c1ccc2c(c1)N(CCCN1CCN(CCCl)CC1)c1ccccc1S2,99*,18,66*
C[C@H]1OC(O[C@H]2[C@@H](O)CC(O[C@H]3[C@@H](O)C[C@H](O[C@H]4CC[C@]5(C)C6CC[C@]7(C)[C@@H](C8=CC(=O)OC8)[C@@H](O)C[C@]7(O)[C@@H]6CC[C@@H]5C4)O[C@@H]3C)O[C@@H]2C)C[C@H](O)C1O (stereo not given in full),107*,23,-4
COC(=O)[C@@]12C(=O)C(C)C(=O)[C@]1(C)C(C)=C[C@H]1[C@]3(C)CC[C@H](OC(C)=O)C(C)(C)[C@H]3CC[C@@]12C (stereo not given in full),17,-15,-10
N#CC(C#N)=Cc1ccc(O)c(O)c1,36,1,?
O=C(O)c1nn(Cc2ccc(Cl)c(Cl)c2)c2ccccc12,2,7,19
C=C1CC[C@]2(O)[C@]3(C)C[C@@]4(O)O[C@@]2([C@@H]1O)[C@]1(O)[C@@]3(O)[C@H]([C@H](OO)c2ccc[nH]2)[C@](C)(C(C)C)[C@@]14C,-5,-2,13
O=C(c1ccccc1)N1CC2CC(C1)c1cccc(=O)n1C2 (stereo not given),16,5,19
CC1(C)C2CC(=O)[C@]3(C)C(CC[C@@]4(C)[C@H](c5ccoc5)OC(=O)C5OC543)[C@@]2(C)[C@@H](O)C[C@H]1O (stereo not given in full),-8,-10,-38
C=CC(C)(C)[C@]12C=C(OC)C(=O)N3/C(=C/c4cnc[nH]4)C(=O)N[C@@]31N(OC)c1ccccc12,101*,11,-4
C=CCN1CC[C@]23c4c5ccc(O)c4OC2C(=O)CC[C@@]3(O)[C@H]1C5 (stereo not given in full),15,-12,37
SMILES,NOMO-1 viab,MITF inh,Hedgehog inh
Cc1ccccc1NC1=NCC(C)(C)S1,-3,-22,23
CC(=O)O[C@@H](c1nc2ccccc2c(=O)n1[C@@H]1C[C@@]2(OC1=O)c1ccccc1N1C(=O)[C@H](C)N(O)[C@@H]12)C(C)C,84*,15,14
NCC(CS(=O)(=O)O)c1ccc(Cl)cc1 (stereo not given),-5,-8,12
C=CCC1(C(C)CCC)C(=O)NC(=S)NC1=O (stereo not given),18,4,-11
CC[C@@H]1/C=C\C=C\C[C@H](C)C(O)[C@](C)(O)C(=O)[C@H](C)C(O)[C@H](C)C(=O)[C@H](C)[C@@H](O)[C@H](C)/C=C/C(=O)O[C@H]2[C@@H](C)[C@@H](CC1)O[C@@]1(CC[C@@H](C)[C@@H](C[C@H](C)O)O1)[C@@H]2C (stereo not given in full),124*,75,108*
C[C@H](N)C(=O)N[C@@H](C)C(=O)N[C@@H](Cc1ccccc1)C(=O)CCl,114*,-18,12
O=C1NC(=O)N(c2ccccc2)C(=O)/C1=C/c1ccco1,136*,3,.
OC[C@H]1O[C@@H](Oc2c[nH]c3ccc(Br)c(Cl)c23)[C@H](O)[C@@H](O)[C@H]1O,42,25,3
C[C@]12CC[C@H]3[C@@H](CC[C@]4(O)C[C@@H](O)CC[C@]34C=O)[C@@]1(O)CC[C@@H]2C1=CC(=O)OC1,115*,32,-40
COC1=CC(=O)OC(/C=C/c2ccccc2)C1 (stereo not given),-14,-46,0
O=c1ccc2c(O)c3ccoc3cc2o1,19,11,15
CCCN[C@@H]1CCc2c(OC)cccc2[C@@H]1C,8,5,-17
CCc1ccc(CN2CCN(Cc3cccc(OC)c3)CC2)cc1,26,1,.
O=C(O)CCCc1ccc(N(CCCl)CCCl)cc1,110*,-7,10
CCC(C)C1NC(=O)C2CCCN2C(=O)C(CC(C)C)OC(=O)CCNC(=O)C(C)N(C)C(=O)C(C(C)C)N(C)C1=O (stereo not given),106*,-47,58
CC[C@]12C=CCN3CC[C@@]4(c5ccc(OC)cc5N(C)[C@H]4[C@@](O)(C(=O)OC)[C@@H]1OC(C)=O)[C@@H]32,19,-5,6
CC(C)c1cc2c(cc1O)[C@@]1(C)CCCC(C)(C)[C@@H]1CC2O (stereo not given in full),94*,38,-36
COc1cc2c(cc1O)C1Cc3ccc(OC)c(O)c3CN1CC2 (stereo not given),117*,4,-7
CCNC(=O)[C@H]1O[C@@H](n2cnc3c(N)ncnc32)C(O)[C@H]1O (stereo not given in full),1,-1,42

# Screens from PubChem.
